Assay outcomes as filed in PubChem.
The list is not random: actives were taken first. Their share in the collection is about 19%.
IL1B secr inh: blocks inflammasome-driven IL-1 beta release; THP-1 LPS/ATP IL-1B secretion, AlphaLISA, 16 h; stronger effect = lower value; AID 743279; hit rate 4.7% among 360,000; activity change, % at 57.5 µM; in the data active means activity change below about -50%; inconclusive means mostly about -30% to -49%
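Secreted IL-1B measured by AlphaLISA bead assay after 16 h compound exposure of THP-1 cells; compounds (final up to 57.5 uM) added 1 h before LPS (250 ng/mL) and ATP (1.25 mM) stimulation; lower signal means less secretion.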
HT1080 IDH1KD tx: kills HT-1080 cells with IDH1 knockdown. HT-1080 IDH1 knockdown viability, ATP luminescence, 48 h. Potency, µM (doses to about 46.1 µM), without a hit: at the highest dose activity, negative = toxicity, usual class: cytotoxic. hit rate 2% among 360,000. AID 686971;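 further: potency means the concentration at half of the fitted maximal effect; 0% = DMSO wells and -100% = cell-free medium wells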
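Assay cells: HT-1080 with IDH1 knockdown, 750 per well, RPMI/5% FBS. Exposure: 48 h at 37 °C following 2 h pre-incubation. Read: CellTiter-Glo luminescence; fitted concentration-response, curve class assigned.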
TDP1 cell CPT: DT40-hTDP1 cell growth loss with CPT; chicken DT40 Tdp1-/-;hTDP1 cells + 20 nM CPT, ATP luminescence, 48 h; Potency, µM (top dose mostly 46.2 µM), for the others: at the highest dose activity change, negative = growth inhibition, hits mostly inhibitors; hit rate 12% among 420,000; further: potency means the concentration at half of the fitted maximal effect; nearly all actives have a fitted effect of over 55% in size
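Chicken DT40 Tdp1-/- cells stably complemented with human TDP1 were seeded at 400 cells/well in medium containing 20 nM camptothecin, exposed to pin-transferred compounds, and grown at 37 °C for at least 48 hr. Viability was read as ATP luminescence.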
ELG1 repair inh: blocks ELG1-dependent DNA repair in HEK293T cells; HEK293T ELG1-luciferase reporter, luminescence, 16 h; DNA damage induced by 5-fluorouridine; hit rate 2.3% among 330,000; Potency, µM (doses to about 46.1 µM), for inactives: at the highest dose activity change, negative = inhibition, usual class: inhibitors; further: potency means the concentration at half of the fitted maximal effect; nearly all actives have a fitted effect of over 55% in size
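Reporter activity after DNA damage by 5-fluorouridine is monitored. Compound-treated cells incubate 16 hr at 37 °C, then ONE-Glo is added for 30 min before luminescence reading.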
HT1080NT lethal: kills 2HG-producing HT-1080-NT fibrosarcoma cells | Potency, µM (doses to about 46.1 µM), inactives show at the highest dose activity, negative = less viability, most hits filed as cytotoxic | AID 686970 | HT-1080-NT fibrosarcoma viability, CellTiter-Glo ATP luminescence, 48 h | hit rate 1.6% among 360,000;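 further: NT is the 2HG producing partner of a matched IDH1 knockdown line; potency means the concentration at half of the fitted maximal effect; 0% = DMSO-treated cells and -100% = media-only wells without cells; nearly all actives have a fitted effect of over 55% in size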
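Fibrosarcoma NT cells, 750 per well in 5% FBS RPMI, were exposed to compound for 48 hours. Viability: CellTiter-Glo luminescence.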
DT40 TDP1 no CPT: qHTS for Inhibitors of human tyrosyl-DNA phosphodiesterase 1 (TDP1): qHTS in cells in absence of CPT; Potency, µM (top dose mostly 46.2 µM), for the others: at the highest dose activity change, negative = growth inhibition, usual class: inhibitors; hit rate 15% among 420,000; DT40 Tdp1-/- hTDP1 cells, no CPT, ATP luminescence, 48 h; further: potency means the concentration at half of the fitted maximal effect; nearly all actives have a fitted effect of over 55% in size
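Readout: luminescence from CellTiter-Glo after 30 min in the dark at RT. Cells: DT40 Tdp1-/- with stable hTDP1, 400/well. Exposure: compounds alone, ≥48 hr, 37 °C.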
Starred values were filed as active, the others as inactive. Unless noted, the call rests on the fitted dose curve; in most records, active means well fitted curve in the direction sought with a large enough effect; inconclusive means small, poorly fitted or top-dose-only effect, or another doubt; inactive means no such curve, though single readings can be large; an effect the other way counts as inactive or inconclusive. Unless noted, on the % scale 0 is the no-effect control and ±100 the full control effect.

`COc1ccc(CCNC(=O)c2ccc(N(C)S(=O)(=O)c3ccccc3)cc2)cc1` gave IL1B secr inh 6.3, HT1080 IDH1KD tx 0.6%, TDP1 cell CPT inconclusive, ELG1 repair inh -16.0%, HT1080NT lethal -12.9% and DT40 TDP1 no CPT inconclusive.
CCOc1ccccc1NC(=O)C1CCC(CNS(=O)(=O)c2ccc3c(c2)CCCC(=O)N3)CC1 (stereo unspecified) was read as TDP1 cell CPT inconclusive and DT40 TDP1 no CPT 23.1µM*.
`CCOC(=O)[C@H]1[C@H]2COc3ccc(C)cc3[C@@H]2N2C(=O)c3cc(Cl)ccc3NC(=O)[C@@]12C` gave IL1B secr inh -27.0, HT1080 IDH1KD tx -9.0%, TDP1 cell CPT inconclusive, ELG1 repair inh -17.8%, HT1080NT lethal -12.3% and DT40 TDP1 no CPT inconclusive.
Screening Cc1ccc(SC2=C(Sc3ccc(C)cc3)C(=O)c3ccccc3C2=O)cc1 returned IL1B secr inh -73.8*, HT1080 IDH1KD tx -1.8%, TDP1 cell CPT 0.92µM*, ELG1 repair inh inconclusive, HT1080NT lethal 3.2% and DT40 TDP1 no CPT 1.03µM*.
Screening CC1CCc2nc3ncn(Cc4ccc(Cl)cc4)c(=O)c3cc2C1 (stereo unspecified) returned TDP1 cell CPT 18.4µM* and DT40 TDP1 no CPT 23.1µM*.
Cc1ccc(-c2ocnc2C(=O)N2CCN(C(=O)c3cccs3)CC2)cc1 was read as IL1B secr inh -9.5, HT1080 IDH1KD tx 12.0%, TDP1 cell CPT 9.8%, ELG1 repair inh -15.9%, HT1080NT lethal 12.2% and DT40 TDP1 no CPT -5.6%.
For O=C(CSc1cn(CCNC(=O)c2c(F)cccc2F)c2ccccc12)NCC1CCCO1 (stereo unspecified) the results were IL1B secr inh -0.2, HT1080 IDH1KD tx 0.4%, TDP1 cell CPT -9.7%, ELG1 repair inh inconclusive, HT1080NT lethal 0.7% and DT40 TDP1 no CPT inconclusive.
Screening Cc1ccc(CSc2nnc(CCNC(=O)OC(C)(C)C)o2)cc1 returned IL1B secr inh 0.0, HT1080 IDH1KD tx -15.2%, TDP1 cell CPT inconclusive, ELG1 repair inh 10.7%, HT1080NT lethal 3.2% and DT40 TDP1 no CPT -6.1%.
For CCN1CCN(c2cc(C)c3cc(NC(=O)c4cc(OC)cc(OC)c4)ccc3n2)CC1 the results were IL1B secr inh inconclusive, HT1080 IDH1KD tx inconclusive, TDP1 cell CPT inconclusive, ELG1 repair inh inconclusive, HT1080NT lethal inconclusive and DT40 TDP1 no CPT 16.4µM*.
CCc1ccc(C(O)(C(C)C)C(CN2CCOCC2)c2ccccc2)cc1 (stereo unspecified) was read as IL1B secr inh 0.0, HT1080 IDH1KD tx 0.4%, TDP1 cell CPT 16.4µM*, ELG1 repair inh inconclusive, HT1080NT lethal -3.2% and DT40 TDP1 no CPT 16.4µM*.
CC(=O)c1c(C)[nH]c(C(=O)Nc2nc(-c3ccc(Cl)cc3)cs2)c1C was read as IL1B secr inh 5.7, HT1080 IDH1KD tx 12.9%, TDP1 cell CPT 20.6µM*, ELG1 repair inh inconclusive, HT1080NT lethal 7.0% and DT40 TDP1 no CPT inconclusive.
Screening COc1cc(/C=N/Nc2nc(N3CCCCC3)nc(N3CCCCC3)n2)ccc1OC(=O)c1ccco1 returned ELG1 repair inh 6.1%.
CC(=O)Nc1ccc(CN(C)c2c(C)nc3ccc(C(=O)N4CCN(C(C)=O)CC4)cn23)cc1 was read as IL1B secr inh 9.5, HT1080 IDH1KD tx -0.6%, TDP1 cell CPT 8.8%, HT1080NT lethal 24.5% and DT40 TDP1 no CPT 25.8%.
For COC(=O)c1sc(S(=O)(=O)NCCC(=O)O)c(C(=O)OC)c1C the results were IL1B secr inh 20.5, HT1080 IDH1KD tx 4.8%, TDP1 cell CPT -7.2%, ELG1 repair inh -2.9%, HT1080NT lethal 11.8% and DT40 TDP1 no CPT -1.8%.
For Cc1ccc(-c2onc(C)c2C)cc1S(=O)(=O)N1c2ccccc2CC1C (stereo unspecified) the results were TDP1 cell CPT inconclusive and DT40 TDP1 no CPT 16.4µM*.
